Measurements taken from PubChem BioAssay (NCI).
This is part of a sample that, as a whole, favours compounds with a hit. Of some 83,000 tested, about 20% had one in any assay.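 Step 1: grow cells in 96-well plates. Step 2: add test compound at a single concentration. Step 3: incubate 48 h. Step 4: record percent growth.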 A number with no mark means an inactive call. Active and inactive are the calls of the source. The calls were made as follows: active = growth percent below 10; inactive = the rest.

Tested on: HL-60(TB) leukemia
Experiment: NCI-60 one-dose screen, 48 h (100 = growth as untreated, 0 = no growth, -100 = all killed)
Conditions: 10 µM unless noted

Structure (SMILES) | growth
COc1cc(C2C3=C(COC3=O)N(CCO)c3cc4c(cc32)OCO4)cc(OC)c1O (stereo not given) | 4.08% (active)
O/N=C1\CCC2CCCCC2C1 (stereo not given) | 98.8%
O=c1c(CNc2ccc(S(=O)(=O)Nc3ncccn3)cc2)coc2ccccc12 | 93.2%
CCc1ccc2c(c1)N(CCO)C1=C(C(=O)OC1)C2c1cc(OC)c(OC)c(OC)c1 (stereo not given) | -26.4% (active)
NS(=O)(=O)c1ccc(N2N=C(c3ccc(-c4ccccc4)cc3)CC2c2ccc(Cl)cc2)cc1 (stereo not given) | 86.5%
CSCCC1NC(=O)C(C(C)=Nc2ccccc2)=C1O (stereo not given) | 117%
Fc1ccc(CNc2c3ccccc3nc3ccccc23)cc1F | 34.5%
C/C(=N\N1CC(=O)NC1=O)c1ccc([N+](=O)[O-])o1 | 62.7%
N#Cc1c(NN)n(C2OC(CO)C(O)C2O)c2ncnc(N)c12 (stereo not given) | -52.1% (active)
O=C1COc2ccccc2C(=O)N1CCCCN1CCCCC1 | 75.3%
O=c1c2ccccc2oc2ccc(OCCCCCCN3CCCCCC3)cc12 | -47.9% (active)
CCCCc1n(Cc2ccc3ccccc3c2)cc[n+]1Cc1ccc2ccccc2c1 | -52.6% (active)
CCNCCCn1c2c(c3ccc([N+](=O)[O-])cc3c1=O)C(=O)c1cc(OC)cnc1-2 | -36% (active)
O=C1/C(=C/c2ccc(C(F)(F)F)cc2)COc2ccc(O)c(O)c21 | -26.1% (active)
CC(C)C(=O)Nc1ccc(-c2nc(-c3cccc(OCCN4CCOCC4)c3)c(-c3ccnc(Br)c3)[nH]2)cc1 | -28.5% (active)
